The values below come from PubChem BioAssay (EPA / NIEHS).

Active and inactive are the calls of the source. The calls were made as follows: active = hit-call score of the fitted dose curve at least 0.9, where 1 is the maximum; inactive = score below 0.9. Peptide text beside a SMILES is read from it.

Sequence of Retinoic acid receptor alpha (Homo sapiens) (P10276 whole entry, looked up): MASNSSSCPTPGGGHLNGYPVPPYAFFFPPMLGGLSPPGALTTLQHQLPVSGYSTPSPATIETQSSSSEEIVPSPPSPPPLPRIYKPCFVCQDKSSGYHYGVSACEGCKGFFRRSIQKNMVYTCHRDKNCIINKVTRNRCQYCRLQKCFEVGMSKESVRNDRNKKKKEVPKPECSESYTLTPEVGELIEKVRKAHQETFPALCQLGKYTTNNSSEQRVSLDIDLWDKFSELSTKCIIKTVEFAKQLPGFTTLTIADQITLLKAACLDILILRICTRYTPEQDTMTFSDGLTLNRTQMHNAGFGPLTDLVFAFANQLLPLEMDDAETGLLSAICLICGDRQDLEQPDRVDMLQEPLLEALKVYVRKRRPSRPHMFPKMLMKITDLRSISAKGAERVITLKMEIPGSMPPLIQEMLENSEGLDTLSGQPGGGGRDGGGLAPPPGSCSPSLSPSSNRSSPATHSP

The assay has as its target Retinoic acid receptor alpha (Homo sapiens) (UniProt P10276). In words: ATG_DR5_RAR_CIS: Attagene CIS-FACTORIAL HepG2 Assay for human Retinoic Acid Receptor Alpha (RARE), DR5 submotif (AID 2282934).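 As to AC50: reporter responds to endogenous RAR alpha beta and gamma in HepG2 not RARA alone.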 The note with it: HepG2 Attagene cis-factorial RARE DR5 reporter, mRNA; actives raise or lower the signal. On the procedure:
ATG_CIS is a cell-based, multiplexed-readout assay that uses HepG2, a human liver cell line, with measurements taken at 24 hours after chemical dosing in a 24-well plate.ATG_DR5_RAR_CIS is one of 52 assay component(s) measured or calculated from the ATG_CIS assay. It is designed to make measurements of mRNA induction, a form of inducible reporter, as detected with fluorescence intensity signals by Reverse transcription polymerase chain reaction (RT-PCR) and Capillary electrophoresis technology.Data from the assay component ATG_DR5_RAR_CIS was analyzed into 1 assay endpoint. This assay endpoint, ATG_DR5_CIS, was analyzed with bidirectional fitting relative to DMSO as the negative control and baseline of activity. Using a type of inducible reporter, measures of mRNA for gain or loss-of-signal activity can be used to understand the reporter gene at the transcription factor-level as they relate to the gene RARA and RARB and RARG. Furthermore, this assay endpoint can be referred to as a primary readout, because this assay has produced multiple assay endpoints where this one serves a reporter gene function. To generalize the intended target to other relatable targets, this assay endpoint is annotated to the nuclear receptor intended target family, where the subfamily is non-steroidal.
Human liver HepG2 cells are transiently transfected with multiple reporter transcription units (MRTUs) in 6-well plates using FuGene 6 reagent (Roche; 3 ml FuGene/1 mg DNA). The MRTU constructs are regulated by a cis-regulating element (promoter). […] A major difference between the CIS and TRANS system is that in CIS activities of endogenous TFs are measured, whereas the TRANS assay evaluates changes in activities of exogenous, chimeric NR-Gal4 proteins. […] At the end of 24 hour incubation, total RNA was isolated using TriZol reagent (Invitrogen). The isolated RNA is then reverse-transcribed using oligo(dT) primer and Mo-MLV reverse transcriptase (Invitrogen) with DNAse I (Ambion) treatment for 30 min. The one-tenth of the produced cDNA was amplified by PCR using Taq DNA polymerase (Invitrogen) and two reporter sequence-specific primers. The PCR products were fluorescently labeled by primer extension with 6-arboxyfluorescein (6-FAM) 5'-labeled reporter sequence-specific primer (2 min at 95 C, 20 s at 68 C and 10 min at 72 C) and these products were digested with 5U of HpaI (New England Biolabs) for 2h at 37 C. The fragments were purified using Qiaquick PCR columns (Qiagen), analyzed on an ABI 3130xL genetic analyzer (Applied Biosystems) with peak positions identified by using a set of X-rhodamine (ROX)-labeled MapMarker1000 molecular weight standards (BioVentures). The raw capillary electrophoresis data was processed using Attagraph software (Attagene).
For `C=C[Si](OCCOC)(OCCOC)OCCOC`, the outcome was inactive.
As to `CCCCCCCCCCCCCCCCCCOS(=O)(=O)O`, the result was inactive.
With `COC(=O)[C@H](Cc1ccccc1)NC(=O)[C@@H](N)CC(=O)O` (H-Asp-Phe-OMe), the compound was classed as inactive.
The same measure, in the same setting: as for `CCCCc1ccc(Cl)cc1`, the entry is “inactive”.
Regarding `CCCCNC(=S)NCCCC`, the call was inactive.
Turning to `O=C(OCc1ccccc1)c1ccc(O)cc1`, the call was inactive.
Still for that read-out and setting: as for `C=C(C)C1CC=C(C)C(OC(C)=O)C1` (stereo not given), the entry is “inactive”; as for `CC1=CP(=O)(c2ccccc2)CC1` (stereo not given), “inactive”.
Regarding `C=CC(=O)O[C@H]1C[C@@H]2CC[C@@]1(C)C2(C)C`, the AC50 – broadly, the concentration at which the activity in the assay is half-maximal – is 177 µM (active).
Take `C=CC(=O)OCCCCCCCCCC`: the AC50 was 46 µM (active).
Regarding `O=C(Cl)c1c(Cl)c(Cl)c(C(=O)Cl)c(Cl)c1Cl`, the outcome was inactive.
Regarding `CCCCNS(=O)(=O)c1ccc(C)cc1`, the compound was called inactive.
`CC(C)(CO)C(O)C(=O)NCCCO` (stereo not given): the call was inactive.
Regarding `CC(CC(C)C)=NO`, the result was inactive.
For `Cc1noc(NS(=O)(=O)c2ccc(N)cc2)c1C`, the compound was classed as inactive.
On to `CCCCCCCCCC[N+](C)(CCCCCCCCCC)CCC[Si](OC)(OC)OC`, for which the AC50 is 16.9 µM (active).
In the case of `O=C(O)C(F)(F)C(F)(F)C(F)(F)C(F)(F)C(=O)O`, the outcome was inactive.
As to `C=CC(=O)OCCCCCCCC(C)C`, the AC50 is 70.5 µM (active).
With `NNS(=O)(=O)c1ccc(Oc2ccc(S(=O)(=O)NN)cc2)cc1`, the result was inactive.
Same read-out and setting: as for `Nc1ccc(Cl)c(N)c1`, the entry is “inactive”.
For `CCC[Si](OC)(OC)OC`, the result was inactive.
As to `CCC(C)c1ccccc1` (stereo not given), the compound was called inactive.
On the same count and under the same terms, as for `CCOC(=O)/C=C\C(=O)OCC`, the entry is “inactive”.
For `N#Cc1ccc(C(c2ccc(C#N)cc2)n2cncn2)cc1`, the call was inactive.
As to `CCC(=O)C1CC(C(C)C)CC=C1C` (stereo not given), the compound was classed as inactive.
On to `Nc1nc(N)nc(-c2ccccc2)n1`, for which the compound was classed as inactive.
`Cc1c(Cl)cccc1Cl`: the compound was called inactive.
For the compound `C=CCCCCCCCCOC(C)=O`, the result was inactive.
On to `O=c1c(O)c(-c2ccc(O)cc2O)oc2cc(O)cc(O)c12`, for which the outcome was inactive.
`C=CCCCCCCCCC=O`: the result was inactive.
The same measure, in the same setting: as for `C=CC(C)(CCC=C(C)C)OC(=O)C=Cc1ccccc1` (stereo not given), the entry is “inactive”; as for `CCCC/C=C/C=C\C=O`, “inactive”; as for `CCOC(=O)c1ccccc1C`, “inactive”.
In the case of `CCCCCC(=O)OCC`, the call was inactive.
Regarding `O=C1CCCCCCCCCCC1`, the result was inactive.
On the same count and under the same terms, as for `COCC(=O)O`, the entry is “inactive”; as for `Cc1ccc(S(=O)(=O)N=C=O)cc1`, “inactive”; as for `Nc1cccc(N)n1`, “inactive”.
For `CN1CCN(C)CC1`, the compound was classed as inactive.
On to `CO[Si](CCCS)(OC)OC`, for which the compound was called inactive.
